Rows were chosen to be rich in hits. Some 6.5% of all compounds tested hit in one or more screens of this group.
Fluor 339 460: intrinsic fluorescence of library compounds, ex339/em460 – biochemical, MLSMR library, data from DPM-DC assay, artefact control, profiling panel; compound autofluorescence, ex339/em460 nm, NADH buffer; stronger effect = higher value; 1 = no-compound wells, NADH background; fluorescence fold increase at 10 µM; 65,000 compounds, 5.5% hits; AID 709, 2007;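 active = at 10 µM, mean starting fluorescence two-fold or more over control wells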;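 also: signal is the first read of a kinetic run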
PMK inhibit: S. pneumoniae PMK inhibitors, primary screen, biochemical, mevalonate pathway, pilot trial included; 65,000 compounds, 0.49% hits; AID 539, 2006; inhibition, % at 10 µM; purified PMK, PK/LDH-coupled NADH absorbance 340 nm;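 active = top-ranked compounds by inhibition in the single 10 µM screen, taking a fixed number of the strongest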;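 also: 0% = full reaction with DMSO carrier and 100% = background rate without enzyme reaction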
NADH coupling: inhibitors of PK/LDH coupling enzymes, profiling panel, artefact control, biochemical, MLSMR library; coupled PK/LDH NADH assays, four targets; IC50, µM (doses to about 10 µM), inactives show top-dose inhibition; 65,000 compounds, 0.02% hits; AID 774, 2007;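 active = single-dose screening hits from any of four coupled enzyme assays that gave an IC50 when retested across doses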;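 also: the DPM-DC format reads NADH fluorescence rather than 340 nm absorbance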
A340 absorber: compound light absorbance at 340 nm, profiling panel, artefact control, biochemical, MLSMR library, data from PS, PMK, MK assays. compound absorbance at 340 nm, fold over control. fold change at 10 µM. 65,000 tested, under 10 active. AID 708, 2007;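 active = at 10 µM dose, initial 340 nm absorbance at least 2 fold that of control wells; inactive = change under 2 fold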;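 also: initial absorbance extrapolated from kinetic A340 decline of NADH oxidation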
MK inhibit: S. pneumoniae MK inhibitors, primary screen, biochemical, PK/LDH-coupled NADH absorbance | mevalonate kinase [Streptococcus pneumoniae D39] | purified MK, PK/LDH-coupled NADH absorbance 340 nm | inhibition, % at 10 µM | 65,000 compounds, 0.48% hits | AID 555, 2006;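 active = ranked among the strongest by inhibition in the single 10 µM screen, a fixed top-ranked set picked for dose follow-up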
Spn DPM-DC inh: S. pneumoniae DPM-DC inhibitors, primary screen, biochemical, PK/LDH-coupled NADH fluorescence; purified DPM-DC; calls only at 10 µM; 65,000 compounds, 0.49% hits; AID 556, 2006;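 active = the 320 compounds with the highest percent inhibition in the single-dose primary screen, excluding strongly autofluorescent ones, cut at about 32% in these data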;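 also: kinetic rate of NADH fluorescence loss reporting ADP formed by the decarboxylase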
* marks the source's active call; other numbers are inactive results.

Screening CCC(=O)Nc1c(C(=O)Nc2cccc(OC)c2)oc2ccccc12 returned Fluor 339 460 1.3, PMK inhibit 9, NADH coupling 5%, A340 absorber 1.1, MK inhibit 5 and Spn DPM-DC inh inactive.
Screening O=C(NCc1ccccc1)N(Cc1nc2ccccc2c(=O)[nH]1)C1CCCC1 returned Fluor 339 460 3.8*, PMK inhibit 5, NADH coupling 8%, A340 absorber 1 and MK inhibit 10.
For Cc1ccc2nc(N3CCN(C(=O)c4cccs4)CC3)c(C#N)cc2c1 the results were Fluor 339 460 2.4*, PMK inhibit 11, NADH coupling 8%, A340 absorber 0.98, MK inhibit 1 and Spn DPM-DC inh inactive.
Screening COc1ccc(NC(=O)c2cnc3sccn3c2=O)cc1 returned Fluor 339 460 0.95, PMK inhibit 15, NADH coupling 7%, A340 absorber 1.2, MK inhibit 4 and Spn DPM-DC inh inactive.
Screening COc1ccc(CCNC(=O)CC2Nc3cc(C)c(C)cc3NC2=O)cc1OC (stereo not given) returned Fluor 339 460 2.1*, PMK inhibit 14, NADH coupling 6%, A340 absorber 1.1, MK inhibit 2 and Spn DPM-DC inh inactive.
Screening C=CCn1c(NC(=O)c2ccccc2)c(C#N)c2nc3ccccc3nc21 returned Fluor 339 460 2.1*, PMK inhibit 16, NADH coupling 15%, A340 absorber 1.1 and MK inhibit 14.
Screening Cn1c(/N=C/c2c[nH]c3ccccc23)nc2ccccc21 returned Fluor 339 460 1.1, PMK inhibit 0, NADH coupling 5%, A340 absorber 1.1, MK inhibit 14 and Spn DPM-DC inh inactive.
CS(=O)(=O)c1ccc2nc(NC(NC(=O)c3ccco3)(C(F)(F)F)C(F)(F)F)sc2c1 was read as Fluor 339 460 1, PMK inhibit 3, NADH coupling 2%, A340 absorber 1, MK inhibit 4 and Spn DPM-DC inh inactive.
Screening CCOC(=O)C1CCCN(C(=O)CN2CCN(Cc3ccc(Cl)cc3)C2=O)C1 (stereo not given) returned Fluor 339 460 1.1, PMK inhibit 0, NADH coupling 2%, A340 absorber 1.1, MK inhibit 5 and Spn DPM-DC inh inactive.
For CS(=O)(=O)N1CCCC(C(=O)NCCc2ccc(Cl)cc2)C1 (stereo not given) the results were Fluor 339 460 0.86, PMK inhibit 26*, NADH coupling 14%, A340 absorber 0.96, MK inhibit 0 and Spn DPM-DC inh inactive.
Screening CCCCn1nc(NC(=O)c2cccs2)c2cc3ccccc3nc21 returned Fluor 339 460 2.2*, PMK inhibit 5, NADH coupling 10%, A340 absorber 1 and MK inhibit 14.
For Cc1oc2cc(O)cc(O)c2c(=O)c1-c1ccc2c(c1)OCCCO2 the results were Fluor 339 460 1.1, PMK inhibit 2, NADH coupling 3%, A340 absorber 1, MK inhibit 8 and Spn DPM-DC inh inactive.
For CN(C)c1oc(COc2ccc(F)cc2)nc1C#N the results were Fluor 339 460 1.1, PMK inhibit 4, NADH coupling 5%, A340 absorber 1, MK inhibit 10 and Spn DPM-DC inh inactive.
Screening Cc1cc(C)c2c(n1)nn1c(NCCCN3CCOCC3)cc(C)nc21 returned Fluor 339 460 3*, PMK inhibit 5, NADH coupling 3%, A340 absorber 1 and MK inhibit 4.
`COc1ccc(-c2nc(C#N)c(N3CCOCC3)o2)cc1OC` gave Fluor 339 460 3.1*, PMK inhibit 9, NADH coupling 8%, A340 absorber 1 and MK inhibit 11*.
O=c1nc2c(-c3ccccc3F)n[nH]n2c2ccccc12 was read as Fluor 339 460 5.1*, PMK inhibit 0, NADH coupling 1%, A340 absorber 1 and MK inhibit 2.
COc1nc(-c2ccccc2)ccc1-c1noc(-c2ccco2)n1 was read as Fluor 339 460 1.9, PMK inhibit 3, NADH coupling 7%, A340 absorber 1.1, MK inhibit 5 and Spn DPM-DC inh inactive.
COc1ccc(S(=O)(=O)c2c(N)n(Cc3ccco3)c3nc4ccccc4nc23)cc1 was read as Fluor 339 460 3.8*, PMK inhibit 16, NADH coupling 14%, A340 absorber 1.1 and MK inhibit 12.
For Cc1ccc(-c2noc(-c3ccccc3Br)n2)cc1 the results were Fluor 339 460 1.1, PMK inhibit 2, NADH coupling 3%, A340 absorber 1, MK inhibit 6 and Spn DPM-DC inh inactive.
N=c1c(C(=O)NCc2ccccc2)cc2c(=O)n3ccccc3nc2n1CCCN1CCOCC1 was read as Fluor 339 460 3.7*, PMK inhibit 10, NADH coupling 7%, A340 absorber 1 and MK inhibit 3.
For COc1ccc2[nH]c3c(NCCN(C(C)C)C(C)C)ncnc3c2c1 the results were Fluor 339 460 3.7*, PMK inhibit 8, NADH coupling 4%, A340 absorber 1.1 and MK inhibit 0.
Screening O=C(Nc1ccc(-n2nncc2-c2ccco2)cc1)c1ccc(F)cc1 returned Fluor 339 460 1.1, PMK inhibit 3, NADH coupling 1%, A340 absorber 1, MK inhibit 0 and Spn DPM-DC inh inactive.
CCCCN(CC)CCNC(=O)c1cc2c(=O)n(C)c3ccccc3c2n1C was read as Fluor 339 460 2.1*, PMK inhibit 9, NADH coupling 9%, A340 absorber 1.1 and MK inhibit 8.
For Fc1cccc2sc(N3CCOCC3)nc12 the results were Fluor 339 460 1, PMK inhibit 10, NADH coupling 5%, A340 absorber 0.97, MK inhibit 9 and Spn DPM-DC inh inactive.
Screening CCOC(=O)c1cc2c(N)c(C(=O)c3cc(C#N)c(SC)nc3C)sc2nc1C returned Fluor 339 460 1.5, PMK inhibit 13, NADH coupling 6%, A340 absorber 1.1, MK inhibit 0 and Spn DPM-DC inh inactive.
For CCN(CC)c1ccc2c(C)c(-c3ccc(N)cc3)c(=O)oc2c1 the results were Fluor 339 460 2.5*, PMK inhibit 12, NADH coupling 6%, A340 absorber 0.98 and MK inhibit 1.
For COc1ccc(-c2c3c(nc4sc(C(=O)Nc5cc(C)on5)c(N)c24)CCC3)cc1 the results were Fluor 339 460 2.6*, PMK inhibit 7, NADH coupling 16%, A340 absorber 1, MK inhibit 3 and Spn DPM-DC inh active.
`CCC(=O)Nc1c(-c2ccc(OC)cc2)c(=O)c2ccccc2n1C` gave Fluor 339 460 3.8*, PMK inhibit 8, NADH coupling 7%, A340 absorber 1.1 and MK inhibit 6.

Assay outcomes as filed in PubChem.
